38 compounds from PubChem BioAssay (Tox21) can be followed below.

“And” between values parts separate entries of the source, which are not always exact repeats. Equal values may be shown once. More than one record can exist for a structure, and the calls need not agree. The source made the active and inactive calls. Where a call stands in place of a potency, no number is given. Unless noted, the call rests on the fitted dose curve.
Potency means the concentration at half of the fitted maximal effect.

System in one assay: not listed separately
Briefly: qHTS assay to identify small molecule antagonists of the estrogen receptor alpha (ER-alpha) signaling pathway - cell viability counter screen (AID 743074).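 Further: HEK293 cells carrying ER-alpha-UAS-bla reporter stimulated with 17beta-estradiol; nearly all actives have a fitted effect of over 45% in size.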 The following applies: ERalpha-bla HEK293 viability, CellTiter-Glo luminescence, 18 h; series mostly up to 69.4 µM. On the technique in general: In qHTS, concentration-response curves come from the screen itself.
Regarding `Brc1c(Br)c(Br)c(Br)c(Br)c1Br`, the activity, negative = cytotoxicity is -1.91% [at 6.72 µM] (inactive).

Consider `BrCC1CO1` (centres undefined), for which the Potency result was “inactive”.

For the compound `CC(C)(C1CCC(O)CC1)C1CCC(O)CC1` (centres undefined), the Potency result is “inactive”.

Turning to `CCCCCCCCBr`, the Potency entry was “inactive”.

For the compound `CCOc1cc(OP(=S)(OC)OC)nc(CC)n1`, the Potency result was “inactive”.

Consider `Cc1ccc(Cl)c(O)c1`, for which the Potency result is “inactive”.

Turning to `O=C(Cl)C(Cl)(Cl)Cl`, the Potency result is “inactive”.

Turning to `O=C(Cl)C(Cl)Cl`, the Potency entry is “inactive”.

As to `ClCC1CO1` (centres undefined), the Potency result is “inactive”.

As to `C#CCOC(=O)/C=C(C)/C=C/CC(C)CCCC(C)C` (centres undefined), the Potency result is “inactive”.

In the case of `NNCc1ccccc1`, the Potency entry was “inactive”.

For `CCCCOC(C)=O`, the Potency result was “inactive”.

In the case of `Cn1c(N)nc2c3cccnc3ccc21`, the Potency result is “inactive”.

Consider `C=C(Cl)CCl`, for which the Potency entry is “inactive”.

In the case of `CCNc1nc(Cl)nc(NC(C)(C)C)n1`, the Potency result is “inactive”.

Turning to `C(COCC1CO1)OCC1CO1` (centres undefined), the Potency result is “inactive”.

In the case of `c1ccc2c(c1)CCNC2`, the Potency entry is “inactive”.

As for `CNC(=O)O/N=C(/CSC)C(C)(C)C`, the Potency result was “inactive”.

On to `CN(C)CCN(C)C`, for which the Potency entry was “inactive”.

As for `CC(C)(C)c1cc(O)ccc1O`, the Potency entry is “inactive and 26.8 µM (active)”.

Consider `OCC(Cl)CCl` (centres undefined), for which the Potency entry is “inactive”.

With `O=C(O)C(Br)(Br)Br`, the Potency result was “inactive”.

Take `CCOC(=O)CC(SP(=S)(OC)OC)C(=O)OCC` (centres undefined): the Potency result was “inactive”.

In the case of `Cc1ccc2c(c1)C1CN(C)CCC1N2` (centres undefined), the Potency result was “inactive”.

Turning to `OP(O)c1ccccc1`, the Potency entry is “inactive”.

`CCNP(=S)(OC)O/C(C)=C/C(=O)OC(C)C` (centres undefined): the Potency result was “inactive”.

As for `CN(CCO)CCO`, the Potency result is “inactive”.

In the case of `Cc1ccc(S(=O)(=O)N[C@@H](CCCCN)C(=O)CCl)cc1`, the Potency entry is “inactive”.

Regarding `CCC(C(N)=O)N1CCCC1=O` (centres undefined), the Potency entry is “inactive”.

On to `C=C1CC[C@@]2(O)[C@H]3Cc4ccc(O)c5c4[C@@]2(CCN3CC2CC2)[C@H]1O5`, for which the Potency entry was “inactive”.

Consider `CCN(CCO)CCn1c(Cc2ccccc2)nc2c1c(=O)n(C)c(=O)n2C`, for which the Potency entry is “inactive”.

With `C=C(C)[C@H]1CN[C@H](C(=O)O)[C@H]1CC(=O)O`, the Potency result was “inactive”.

As for `Cc1ccc2cc(C)ccc2c1`, the Potency entry is “inactive”.

Regarding `CC(C)(C)C(=O)Cl`, the Potency entry is “inactive”.

For a further assay, the target named is Estrogen receptor (Homo sapiens) (UniProt P03372). In words: qHTS assay to identify small molecule agonists of the estrogen receptor alpha (ER-alpha) signaling pathway (AID 743075).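 Further: HEK293 GripTite cells with ER-alpha and UAS-driven beta-lactamase reporter.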 The following applies: HEK293 ER-alpha-UAS-bla, beta-lactamase FRET ratio, 18 h; series mostly up to 70.1 µM.
Sequence of Estrogen receptor (Homo sapiens) (P03372 whole entry, looked up): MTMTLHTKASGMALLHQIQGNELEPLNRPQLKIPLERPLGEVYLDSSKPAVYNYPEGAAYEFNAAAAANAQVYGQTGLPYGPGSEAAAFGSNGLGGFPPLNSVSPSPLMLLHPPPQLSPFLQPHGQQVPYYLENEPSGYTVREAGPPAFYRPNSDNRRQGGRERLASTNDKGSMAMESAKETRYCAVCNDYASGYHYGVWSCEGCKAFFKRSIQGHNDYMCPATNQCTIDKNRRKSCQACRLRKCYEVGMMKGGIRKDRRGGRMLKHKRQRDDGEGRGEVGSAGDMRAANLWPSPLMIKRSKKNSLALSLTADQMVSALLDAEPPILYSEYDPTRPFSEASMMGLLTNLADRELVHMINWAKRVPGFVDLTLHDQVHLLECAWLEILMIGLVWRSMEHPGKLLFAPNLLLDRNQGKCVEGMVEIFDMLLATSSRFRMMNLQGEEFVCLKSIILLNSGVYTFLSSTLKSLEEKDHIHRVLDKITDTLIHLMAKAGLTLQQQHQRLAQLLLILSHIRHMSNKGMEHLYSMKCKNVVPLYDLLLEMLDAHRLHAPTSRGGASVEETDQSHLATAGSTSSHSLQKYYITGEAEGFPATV
For `CC(Cc1ccccc1)NCCn1cnc2c1c(=O)n(C)c(=O)n2C` (centres undefined), the Potency result is “inactive”.

For `Brc1c(Br)c(Br)c(Br)c(Br)c1Br`, the activation is 2.61% [at 6.71 µM] (inactive).

Consider `BrCC1CO1` (centres undefined), for which the Potency entry is “inactive”.

On to `CC(C)(C1CCC(O)CC1)C1CCC(O)CC1` (centres undefined), for which the Potency is 49 µM [activator] (active).

On to `CCOc1cc(OP(=S)(OC)OC)nc(CC)n1`, for which the Potency entry is “inactive”.

As to `Cc1ccc(Cl)c(O)c1`, the Potency entry was “inactive”.

Turning to `O=C(Cl)C(Cl)(Cl)Cl`, the Potency entry was “inactive”.

As for `O=C(Cl)C(Cl)Cl`, the Potency entry is “inactive”.

For `ClCC1CO1` (centres undefined), the Potency result was “inactive”.

Consider `N#CN=C1SCCN1Cc1ccc(Cl)nc1`, for which the Potency entry is “inactive”.

`C#CCOC(=O)/C=C(C)/C=C/CC(C)CCCC(C)C` (centres undefined): the Potency entry is “inactive”.

`NNCc1ccccc1`: the Potency entry was “inactive”.

Consider `CCCCOC(C)=O`, for which the Potency entry was “inactive”.

`Cn1c(N)nc2c3cccnc3ccc21`: the Potency entry is “inactive”.

Take `C=C(Cl)CCl`: the Potency result was “inactive”.

Turning to `CCNc1nc(Cl)nc(NC(C)(C)C)n1`, the Potency is 61.6 µM [inconclusive] (active).

Turning to `C(COCC1CO1)OCC1CO1` (centres undefined), the Potency result was “inactive”.

Turning to `COc1ccccc1OC`, the Potency entry was “inactive”.

As for `CNC(=O)O/N=C(/CSC)C(C)(C)C`, the Potency entry was “inactive”.

As to `CN(C)CCN(C)C`, the Potency entry was “inactive”.

With `CC(C)(C)c1cc(O)ccc1O`, the Potency result is “inactive”.

Turning to `OCC(Cl)CCl` (centres undefined), the Potency entry is “inactive”.

Take `O=C(O)C(Br)(Br)Br`: the Potency entry is “inactive”.

As to `CCOC(=O)CC(SP(=S)(OC)OC)C(=O)OCC` (centres undefined), the Potency result is “inactive”.

As to `Cc1ccc2c(c1)C1CN(C)CCC1N2` (centres undefined), the Potency entry is “inactive”.

In the case of `OP(O)c1ccccc1`, the Potency entry was “inactive”.

For `CCNP(=S)(OC)O/C(C)=C/C(=O)OC(C)C` (centres undefined), the Potency result was “inactive”.

Consider `CN(CCO)CCO`, for which the Potency entry is “inactive”.

Turning to `CCC(C(N)=O)N1CCCC1=O` (centres undefined), the Potency result is “inactive”.

Take `CCN(CCO)CCn1c(Cc2ccccc2)nc2c1c(=O)n(C)c(=O)n2C`: the Potency result is “inactive”.

Take `O=C(Cl)/C=C/C(=O)Cl`: the Potency entry was “inactive”.

On to `C=C(C)[C@H]1CN[C@H](C(=O)O)[C@H]1CC(=O)O`, for which the Potency result was “inactive”.

Take `CC(C)(C)C(=O)Cl`: the Potency result was “inactive”.

The target is the same in a further assay. In words: qHTS assay to identify small molecule agonists of the estrogen receptor alpha (ER-alpha) signaling pathway using the BG1 cell line (AID 743079; active means well fitted activation curve with a large enough effect in the repeat runs; inconclusive means weak or mixed curves, or effect the other way; inactive means no such curve, though single readings can be large or run the other way; further: nearly all actives have a fitted effect of over 20% in size). Conditions: BG1Luc4E2 cells, ERE-luciferase agonist, 22 h.
For the compound `CC(C)(C1CCC(O)CC1)C1CCC(O)CC1` (centres undefined), the Potency was 54.5 µM (active).

On to `NNCc1ccccc1`, for which the Potency was 62.3 µM (active).

Turning to `CCNc1nc(Cl)nc(NC(C)(C)C)n1`, the Potency is 9.69 µM (active).

Regarding `CCC(C(N)=O)N1CCCC1=O` (centres undefined), the Potency is 21.1 µM (active).

Still in this assay, the particulars now being: BG1Luc4E2 cells, ERE-luciferase agonist, 22 h; at 70.3 µM (top of the series).
Consider `CC(Cc1ccccc1)NCCn1cnc2c1c(=O)n(C)c(=O)n2C` (centres undefined), for which the activation is -17.2% (inactive).

`CCOc1cc(OP(=S)(OC)OC)nc(CC)n1`: the activation is -2.44% (inactive).

With `Cc1ccc(Cl)c(O)c1`, the activation is 9.43% (inactive).

Turning to `O=C(Cl)C(Cl)Cl`, the activation is 0.358% (inactive).

Regarding `ClCC1CO1` (centres undefined), the activation was -1.3% (inactive) and 13.9% (inactive).

For `N#CN=C1SCCN1Cc1ccc(Cl)nc1`, the activation was -2.73% (inactive).

In the case of `Cn1c(N)nc2c3cccnc3ccc21`, the activation was 9.73% (inactive).

Take `C=C(Cl)CCl`: the activation was 0.667% (inactive).

As to `C(COCC1CO1)OCC1CO1` (centres undefined), the activation was 0.393% (inactive).

As to `COc1ccccc1OC`, the activation was 21.9% (inactive).

For `CNC(=O)O/N=C(/CSC)C(C)(C)C`, the activation is -5.87% (inactive).

For the compound `CN(C)CCN(C)C`, the activation is 18.6% (inactive).

With `OCC(Cl)CCl` (centres undefined), the activation is 3.3% (inactive).

`O=C(O)C(Br)(Br)Br`: the activation was 6.64% (inactive).

Turning to `Cc1ccc2c(c1)C1CN(C)CCC1N2` (centres undefined), the activation was -4.51% (inactive).

In the case of `CCNP(=S)(OC)O/C(C)=C/C(=O)OC(C)C` (centres undefined), the activation was 10.8% (inactive).

For the compound `CCN(CCO)CCn1c(Cc2ccccc2)nc2c1c(=O)n(C)c(=O)n2C`, the activation was 6.52% (inactive).

Consider `C=C(C)[C@H]1CN[C@H](C(=O)O)[C@H]1CC(=O)O`, for which the activation is 2.22% (inactive).
